Screens deposited in PubChem BioAssay by National Center for Advancing Translational Sciences (NCATS).
This is a sample that favours compounds with a hit; in the whole collection about 5.4% have one here.
VACV Venus inh: vaccinia inhibition (Venus reporter); Vaccinia virus Venus reporter expression, fluorescence; Potency, µM (titrated, usually from 36.5 µM), without a hit: top-dose activity change, negative = inhibition, actives largely listed as inhibitors; 330,000 tested, 0.46% active; AID 720580; calls by dose curve; tested in A549 cells; note: nearly all actives have a fitted effect of over 30% in size
Vaccinia mCherry: vaccinia inhibition (mCherry reporter) | 310,000 tested, 0.63% active | Potency, µM (top dose mostly 36.5 µM), without a hit: at the top dose activity change, negative = inhibition, hits mostly inhibitors | Vaccinia virus mCherry reporter infection, fluorescence; calls by dose curve; tested in A549 cells; note: nearly all actives have a fitted effect of over 35% in size
FMDV inh: blocks foot and mouth disease virus | 410,000 tested, 1.2% active | FMDV antiviral cell-based qHTS | Potency, µM (top dose mostly 57.9 µM), for inactives: at the top dose activity change, negative = inhibition, actives largely listed as inhibitors; calls by dose curve; tested in HEK293T cells; note: read-out not given here; nearly all actives have a fitted effect of over 45% in size
Marburg entry inh: Marburg virus entry inhibition. 300,000 tested, 1.8% active. Potency, µM (series often up to 37.8 µM), inactives show at the top dose activity change, negative = inhibition, usual class: inhibitors. Marburg virus pseudotyped entry inhibition, cell reporter; calls by dose curve; tested in HEK293 cells
Sm TGR block: blocks Schistosoma mansoni thioredoxin glutathione reductase; AID 485364; Q962Y6; 360,000 tested, 3% active; Potency, µM (highest dose often 114 µM), inactives show top-dose activity change, negative = inhibition, most hits filed as inhibitors; purified TGR, DTNB reduction, TNB absorbance 405 nm; active = well fitted inhibition curve with a large enough effect; inconclusive = small, poorly fitted or top-dose-only effect; inactive = no such curve, though single readings can be large or run the other way; note: nearly all actives have a fitted effect of over 60% in size
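First, TGR (20 nM dispensed) and NADPH were mixed with compound. Second, a 15 min room-temperature incubation followed. Third, further NADPH and then DTNB were added to start the reaction. Finally, TNB absorbance was monitored kinetically.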
LASV entry inh: Lassa virus entry inhibition | Lassa virus pseudotype entry inhibition, cell reporter | Potency, µM (top dose mostly 37.9 µM), without a hit: at the highest dose activity change, negative = inhibition, actives largely listed as inhibitors | 300,000 tested, 1.2% active; calls by dose curve; tested in HEK293 cells; note: nearly all actives have a fitted effect of over 50% in size
* marks the source's active call; other numbers are inactive results; ! = not active in a repeat; [ ] = another dose, or the depositor's remark. % is set by controls: 0 for no effect and ±100 for the full control effect; potency is the fitted concentration of half-maximal effect.

For O=C(O)C1=C[C@H](c2cccs2)C[C@H](OCc2ccc(CO)cc2)O1 the results were VACV Venus inh -7.4%, Vaccinia mCherry inactive, FMDV inh 6.3% and Sm TGR block 35.5µM*.
For CCOC(=O)N/N=C/c1c(C)nn(-c2ccccc2Cl)c1Cl the results were VACV Venus inh -6.7%, Vaccinia mCherry -9.3%, FMDV inh 19.7%, Marburg entry inh inconclusive, Sm TGR block 3.5% and LASV entry inh inconclusive.
O=C(Nc1ccc2c(c1)OCCO2)Nc1ccc2c(c1)OCO2 was read as VACV Venus inh -13.1%, Vaccinia mCherry -11.7%, FMDV inh -35.0%, Marburg entry inh inconclusive, Sm TGR block -1.6% and LASV entry inh 8.91µM*.
CCOc1ccc(S(=O)(=O)NCc2ccncc2)cc1NC(=O)c1ccccc1 was read as VACV Venus inh -20.4%, Vaccinia mCherry -9.3%, FMDV inh -10.8%, Marburg entry inh 3.55µM*, Sm TGR block 1.7% and LASV entry inh inconclusive.
Screening COc1ccccc1N1CCN(C(=O)CCn2cnc3onc(-c4ccc(F)cc4)c3c2=O)CC1 returned VACV Venus inh 15.0%, Vaccinia mCherry 8.0%, FMDV inh -18.5%, Sm TGR block 2.9% and LASV entry inh 25.7%[46.1 µM].
For COc1ccccc1N(CC(=O)NCc1ccco1)S(=O)(=O)c1ccc(C)cc1 the results were VACV Venus inh -8.3%, Vaccinia mCherry -18.7%, FMDV inh -5.8%, Marburg entry inh 1.3%[46.1 µM], Sm TGR block 39.8µM* and LASV entry inh 20.5%.
Screening CCCCCCn1ccc(=N)cc1 returned VACV Venus inh inconclusive, FMDV inh 0.0%, Marburg entry inh 12.6µM*, Sm TGR block 2.3% and LASV entry inh inconclusive.
For NC(=O)c1ccc(NC(=O)Nc2ccc3c(c2)OCO3)cc1 the results were FMDV inh 48.9% and Sm TGR block -12.0%.
O=C(c1ccc(-c2nc3ccccc3s2)s1)N1CCOCC1 was read as VACV Venus inh -13.5%, Vaccinia mCherry inactive, FMDV inh 8.91µM*, Marburg entry inh inconclusive, Sm TGR block 4.9% and LASV entry inh 3.55µM*.
COc1ccc(S(=O)(=O)N2CCOCC2)cc1NC(=O)c1ccccc1-c1ccc(C(F)(F)F)cc1 was read as VACV Venus inh -9.1%, Vaccinia mCherry -20.9%, FMDV inh 16.3%, Marburg entry inh inconclusive, Sm TGR block -10.1% and LASV entry inh 6.31µM*.
`O=C(CCn1c(=O)[nH]c2ccccc2c1=O)N1CCN(c2cccc(C(F)(F)F)c2)CC1` gave FMDV inh inconclusive, Marburg entry inh inconclusive, Sm TGR block 0.0% and LASV entry inh -3.7%.
COc1cc(CNC2CCCC2)cc(Cl)c1OCc1ccc(F)cc1 was read as VACV Venus inh inconclusive, FMDV inh -26.9%, Marburg entry inh inconclusive, Sm TGR block 0.0% and LASV entry inh inconclusive.
Screening Cc1ccc(N2C(=O)CC(Sc3nc(C)cc(C)n3)C2=O)cc1 (configuration not stated) returned FMDV inh -11.3% and Sm TGR block -46.3%.
O=C(CCCCn1c(=O)[nH]c2ccccc2c1=O)N1CCN(c2cccc(C(F)(F)F)c2)CC1 was read as VACV Venus inh inconclusive, Vaccinia mCherry inconclusive, FMDV inh -27.7%, Marburg entry inh 9.2µM*, Sm TGR block -0.5% and LASV entry inh 16.4µM*.
For O=C1C2CC=C(Cl)CC2C(=O)N1CN(Cc1ccco1)CN1C(=O)C2CC=C(Cl)CC2C1=O (configuration not stated) the results were VACV Venus inh -9.0%, FMDV inh -12.6%, Marburg entry inh -5.4%, Sm TGR block 50.1µM* and LASV entry inh 17.9%.
`COc1ccc(C(C)=O)cc1COc1ccc(F)cc1` gave FMDV inh -17.2%, Marburg entry inh -4.4%, Sm TGR block -34.5% and LASV entry inh 2.1%.
`CCCN(CCC)C(=O)Cn1c(=O)n(-c2ccc(CC)cc2)c(=O)c2ccc(C(=O)NCCc3ccccc3)cc21` gave VACV Venus inh -24.7%, Vaccinia mCherry -29.6%, FMDV inh -17.4%, Marburg entry inh 14.1%[46.1 µM], Sm TGR block 8.3% and LASV entry inh -7.5%[46.1 µM].
`COc1cc(OC)cc(C(=O)NCc2ccc3c(c2)CCN3C(=O)c2ccccc2)c1` gave VACV Venus inh -20.6%[7.34 µM], Vaccinia mCherry -27.7%[7.34 µM], FMDV inh -4.8%, Sm TGR block 10.4% and LASV entry inh inconclusive.
`Fc1ccc(-c2ncn(C3CCNCC3)c2-c2ccnc(Oc3ccc4c(c3)OCO4)n2)cc1` gave LASV entry inh 12.5µM*.
Screening Cc1c(Cl)cccc1-n1nc(C)c2c(C)cc(=O)n(CC(=O)N3CCCc4ccccc43)c21 returned VACV Venus inh -7.7%, Vaccinia mCherry inactive, FMDV inh -5.8%, Sm TGR block -7.3% and LASV entry inh inconclusive.
`C/C=C/C(=O)OCC(=O)Nc1cc([N+](=O)[O-])ccc1Cl` gave VACV Venus inh inconclusive, Vaccinia mCherry 11.2µM*, FMDV inh 0.0%, Marburg entry inh -3.8%, Sm TGR block -4.0% and LASV entry inh 12.0%.
`O=C(Nc1nc2c(s1)CCCC2)c1ccc(S(=O)(=O)N2CCCc3ccccc32)cc1` gave VACV Venus inh -26.1%, Vaccinia mCherry inactive, FMDV inh inconclusive, Marburg entry inh 23.1µM*, Sm TGR block 1.6% and LASV entry inh inconclusive.
`Cc1nc(SCC(=O)NC(=O)NCc2ccco2)nc(C)c1C` gave VACV Venus inh -9.2%, Vaccinia mCherry -15.0%, FMDV inh -15.9%, Marburg entry inh 4.9%, Sm TGR block 39.8µM* and LASV entry inh 29.4%.
`COc1ccc(S(=O)(=O)NCC(c2ccco2)S(=O)(=O)c2cccs2)cc1C` (configuration not stated) gave VACV Venus inh -7.3%, Vaccinia mCherry -14.0%, FMDV inh 40.5%, Sm TGR block 0.1µM* and LASV entry inh inconclusive.
For COC(=O)CC1(c2ccccc2)C(=O)c2ccccc2C1=O the results were FMDV inh -1.3%, Marburg entry inh -12.9%, Sm TGR block -24.4% and LASV entry inh -12.6%.
CCCCc1c(C)c(C#N)c2[nH]c3ccccc3n2c1=O was read as VACV Venus inh -14.9%, FMDV inh 22.4µM*, Marburg entry inh inconclusive, Sm TGR block -0.7% and LASV entry inh inconclusive.
`Cc1ccc2c(c1C)-c1c(ccc(C)c1C)C(=O)C2=O` gave VACV Venus inh 10µM*, Vaccinia mCherry inconclusive, FMDV inh 28.2µM*, Marburg entry inh inconclusive and LASV entry inh inconclusive.
CCc1ccc(N2CC(C(=O)N/N=C/c3cc([N+](=O)[O-])ccc3O)CC2=O)cc1 (configuration not stated) was read as VACV Venus inh -23.4%, Vaccinia mCherry -20.0%, FMDV inh -6.2%, Marburg entry inh -3.3%[46.1 µM], Sm TGR block 6.1%[57.1 µM] and LASV entry inh 7.08µM*.
